# Pf Dd2 inh: inhibitors of Plasmodium falciparum Dd2 growth; 94,000 compounds, 2.3% hits; activity change, % at 10 µM; AID 1159554; P. falciparum Dd2 growth, SYBR Green, 72 h; active compounds read low; in the data active = activity change below about -80%; inconclusive = no clear call, values can overlap the other calls
# C diff growth: inhibitors of Clostridium difficile growth; growth activity, negative = inhibition, % at 16 µg/mL (by protocol); 86,000 compounds, 0.25% hits; Clostridium difficile clinical isolate growth, OD600, 24 h; active compounds read low;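 active = mean growth activity at or below -80% and every replicate also at or below -80%; inconclusive = mean at or below -80% but some replicate above -80%; inactive = mean growth activity above -80%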
# Hits are given with their value; - = inactive; ? = inconclusive; . = no result given. Compounds with a hit are over-represented: about 2.4% of the library has one in this group of screens.
SMILES,Pf Dd2 inh,C diff growth
C[C@H]1CN([C@@H](C)CO)C(=O)c2cc(C#Cc3ccncc3)cnc2O[C@@H]1CN(C)CC1CCOCC1,-,-
CO[C@@H]1CN(C)C(=O)c2cc(NC(=O)NC3CCCCC3)ccc2OC[C@H](C)N(C)C[C@H]1C,-,-
COc1ccc(NC(=O)Nc2ccc3c(c2)C(=O)N([C@H](C)CO)C[C@H](C)[C@H](CN(C)S(=O)(=O)c2c(C)noc2C)OCCCC[C@H](C)O3)cc1,-,-
Cc1ccc(S(=O)(=O)N(C)C[C@@H]2OCCCC[C@H](C)Oc3ccc(NC(=O)Nc4ccccc4)cc3C(=O)N([C@H](C)CO)C[C@H]2C)cc1,-90,-
O=C(C[C@H]1C[C@@H]2c3cc(NC(=O)Nc4ccccc4)ccc3O[C@@H]2[C@H](CO)O1)NCc1ccccn1,-,-
COC(=O)[C@]1(Cc2ccccc2)N=C(c2ccc(OCCCO)cc2)O[C@@H]1c1ccccc1,.,-
CC(C)(C)[S@@](=O)N1Cc2cc(C(=O)NCCc3ccncc3)nc(-c3cccc(-c4ccccc4)c3)c2[C@H]1CCO,-85,-
CO[C@@H]1CN(C)C(=O)c2cc(NS(C)(=O)=O)ccc2OC[C@@H](C)N(CC2CCCCC2)C[C@H]1C,-,.
CCCNC(=O)N1CCC2(CC1)CN(Cc1cccc(F)c1)[C@@H](CO)c1[nH]c3cc(OC)ccc3c12,-,-
O=C(Nc1ccccc1)N1CCCCN2[C@H](C1)[C@H](c1ccc(C#Cc3cccnc3)cc1)[C@@H]2CO,-,-
C[C@@H]1CN([C@@H](C)CO)C(=O)c2cccc(N(C)C)c2O[C@@H]1CN(C)C(=O)Nc1cccc2ccccc12,-83,-
O=S(=O)(c1ccccc1)N1CCCCN2[C@H](CO)[C@H](c3ccc(C#Cc4cccnc4)cc3)[C@@H]2C1,-,-
CO[C@@H]1CN(C)C(=O)c2ccc(NC(=O)C3CCC3)cc2OC[C@H](C)N(CC2CCCCC2)C[C@@H]1C,-,.
O=S(=O)(c1ccccc1F)N1CCCCN2[C@H](CO)[C@H](c3ccc(-c4ccncc4)cc3)[C@H]2C1,-,-
C[C@H]1CN([C@@H](C)CO)C(=O)c2c(c3ccccc3n2C)-c2ccccc2CO[C@@H]1CN(C)Cc1ccccc1,-,-
COc1ccc2c3c(n(C)c2c1)[C@@H](CO)N(C(=O)Nc1ccc(F)cc1)CC31CN(S(=O)(=O)c2cccc(C)c2)C1,-,-
C[C@H]1CN([C@@H](C)CO)C(=O)c2cccc(NS(=O)(=O)c3ccc(F)cc3)c2O[C@@H]1CN(C)Cc1ccc(C(=O)Nc2ccccc2N)cc1,-,-
O=C(C[C@H]1C=C[C@H](NC(=O)Cc2ccccn2)[C@H](CO)O1)NCCc1ccccc1,-92,-
C[C@H](CO)N1C[C@H](C)[C@H](CN(C)CC2CCOCC2)Oc2cc(Br)ccc2S1(=O)=O,-,-
COc1ccc(C[C@H]2CCc3cnnn3COC[C@H](C(C)C)NC2=O)cc1,.,-
Cc1ccc(-c2ccc([C@@H]3[C@H](CO)N4CCCCN(S(=O)(=O)c5ccccc5C)C[C@@H]34)cc2)cc1,-81.8,-
C[C@@H]1CN([C@H](C)CO)C(=O)c2cc(NC(=O)CCC(F)(F)F)ccc2O[C@@H](C)CCCCO[C@@H]1CN(C)S(=O)(=O)c1cccs1,-85,-
COc1ccc(S(=O)(=O)Nc2ccc3c(c2)C(=O)N([C@H](C)CO)C[C@@H](C)[C@@H](CN(C)S(=O)(=O)c2ccc(Cl)cc2)OCCCC[C@@H](C)O3)cc1,-89,-
CCC(=O)N(C)C[C@@H]1Oc2cc(-c3ccccc3F)ccc2S(=O)(=O)N([C@H](C)CO)C[C@H]1C,-,-
CCCC(=O)N1CC2(C1)CN(Cc1ccncc1)[C@H](CO)c1[nH]c3cc(OC)ccc3c12,-,-
SMILES,Pf Dd2 inh,C diff growth
COc1cc(CN2C[C@@H]3N[C@H](C2)C3c2ccc(-c3ccncc3)cc2)cc(OC)c1 (some centres not stated),-81,-
C[C@H]1CN([C@@H](C)CO)C(=O)c2c(c3ccccc3n2C)-c2ccccc2CO[C@@H]1CN(C)Cc1cccc(F)c1,-,-
COCC(=O)N1CC2(C1)CN(Cc1cc(F)ccc1F)[C@@H](CO)c1[nH]c3cc(OC)ccc3c12,-,-
C[C@H](CO)N1C[C@H](C)[C@H](CN(C)Cc2cccc(C(=O)O)c2)OCc2ccccc2-c2c(n(C)c3ccccc23)C1=O,-,-
COc1ccc(S(=O)(=O)N(C)C[C@H]2OCCCC[C@H](C)Oc3ccc(NC(=O)Nc4ccccc4)cc3C(=O)N([C@@H](C)CO)C[C@H]2C)cc1,-83,-
CC(C)CC#Cc1ccc([C@@H]2[C@H]3CN(C(=O)Nc4ccccc4)CCCCN3[C@H]2CO)cc1,-,-
Cc1noc(C)c1S(=O)(=O)N(C)C[C@@H]1OCCCC[C@H](C)Oc2ccc(NC(=O)c3ccccc3)cc2C(=O)N([C@H](C)CO)C[C@H]1C,-,-
C[C@@H]1CN([C@@H](C)CO)C(=O)c2ccccc2-c2ccccc2CO[C@@H]1CN(C)Cc1cccc(C(F)(F)F)c1,-82.1,-
COc1cccc(C(=O)N2C[C@H]3[C@@H](c4ccccc42)[C@H](CO)N3C(=O)c2ccccc2)c1,-,-
CO[C@H]1CN(C)C(=O)c2cc(NC(=O)c3nc4ccccc4s3)ccc2OC[C@H](C)NC[C@H]1C,-,.
CCCNC(=O)N1CCC2(CC1)CN(Cc1ccc(F)cc1)[C@@H](CO)c1[nH]c3cc(OC)ccc3c12,-88.1,-
C[C@@H](O)C#Cc1cnc2c(c1)C(=O)N([C@@H](C)CO)C[C@H](C)[C@@H](CN(C)C(=O)c1ccncc1)O2,-,-
C[C@@H]1CCCCO[C@H](CN(C)Cc2ccc(Cl)c(Cl)c2)[C@H](C)CN([C@@H](C)CO)C(=O)c2cc(NC(=O)Nc3ccc(C(F)(F)F)cc3)ccc2O1,?,-
CC(C)NC(=O)N(C)C[C@H]1Oc2c(NC(=O)C3CC3)cccc2C(=O)N([C@H](C)CO)C[C@H]1C,-,-
Cc1noc(C)c1S(=O)(=O)N(C)C[C@H]1OCCCC[C@H](C)Oc2ccc(NC(=O)C3CCCCC3)cc2C(=O)N([C@H](C)CO)C[C@H]1C,-,-
COc1ccc2c3c([nH]c2c1)[C@H](CO)N(Cc1ccccc1F)CC31CN(C(=O)C2CCCC2)C1,-87,-
C[C@H](CO)N1C[C@H](C)[C@H](CN(C)C(=O)Nc2ccccc2)Oc2ncc(Br)cc2C1=O,-,-
COc1ccc(NC(=O)N(C)C[C@H]2Oc3ccc(NC(=O)Cc4ccccc4)cc3CC(=O)N([C@@H](C)CO)C[C@H]2C)cc1,-,-
CC(C)C#Cc1ccc([C@H]2[C@@H](CO)N3C(=O)CN(C(=O)C4CCCCC4)C[C@@H]23)cc1,-,-
O=C(c1ccccc1F)N1CC(=O)N2[C@H](C1)[C@@H](c1ccc(-c3cccnc3)cc1)[C@@H]2CO,-86.7,-
CC(C)CC#Cc1ccc([C@H]2[C@H](CO)N3CCCCN(C(=O)Nc4ccccc4)C[C@@H]23)cc1,-,-98
C[C@@H]1CN([C@@H](C)CO)C(=O)c2c(c3ccccc3n2C)-c2ccccc2CO[C@H]1CN(C)Cc1cccc(C(=O)Nc2ccccc2N)c1,-89,-
COc1ccccc1NC(=O)Nc1ccc2c(c1)OC[C@@H](C)N(Cc1ccccc1Cl)C[C@@H](C)[C@H](OC)CN(C)C2=O,-96.6,.
